Screening data from PubChem.
An excerpt weighted towards active compounds, which were near 14% of everything screened.
Pf growth 48h – P. falciparum growth inhibition at 48 hours (one generation) | P. falciparum luciferase growth in erythrocytes, 48 h | AID 504832 | actives 5.9% (n = 310,000) | Potency, µM (titrated, usually from 28.7 µM), most hits filed as inhibitors
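Luminescence readout; reporter = integrated firefly luciferase in P. falciparum. RBC culture at 2% hematocrit, 0.1% parasitemia final, 37 C/5% CO2; decreased signal taken as growth inhibition.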
HCMV antiviral – inhibitors of human cytomegalovirus. HFF cells, HCMV-luciferase reporter, 72 h; stronger effect = lower value. AID 1259415. activity change, negative = inhibition, % at 57.5 µM. actives 4.5% (n = 410,000); in the data active means activity change below about -60%; inconclusive means no clear call, values can overlap the other calls; inactive means above about -39%
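HFF cells seeded 16 h at 37C, treated with compounds, infected with luciferase-reporter HCMV at MOI 1 PFU/cell; luciferase read at 72 h post infection, normalized to buffer-only and Salinomycin controls.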
Pf growth 96h – inhibits malaria parasite growth, 96 h; P. falciparum luciferase reporter growth, 96 h; Potency, µM (titrated, usually from 28.7 µM), actives largely listed as inhibitors; actives 6.9% (n = 320,000)
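Two parasite generations (96 h, 37 C, 5% CO2) of compound exposure in infected erythrocytes (0.05% parasitemia, 2% hematocrit). Luciferase-reporter P. falciparum; decreased luminescence indicates inhibited growth, aimed at apicoplast-acting delayed death.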
Lassa entry inh – Lassa virus entry inhibition; Lassa virus pseudotype entry inhibition, cell reporter; Potency, µM (titrated, usually from 37.9 µM), most hits filed as inhibitors; actives 1.2% (n = 300,000); AID 540256; calls by dose curve; tested in HEK293 cells; further: nearly all actives have a fitted effect of over 50% in size
MARV entry inh – Marburg virus entry inhibition | Marburg virus pseudotyped entry inhibition, cell reporter | Potency, µM (titrated, usually from 37.8 µM), actives largely listed as inhibitors | actives 1.8% (n = 300,000) | AID 540276; calls by dose curve; tested in HEK293 cells
HCV inh – HCV inhibition. actives 3.4% (n = 340,000). Huh7.5.1 HCVcc-Cre infection, luciferase reporter, 44 h. Potency, µM (titrated, usually from 41.8 µM), hits mostly inhibitors
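Reporter virus HCVcc-Cre (~0.5 moi) infects cells exposed to compound; seeding density 1,000 cells/well with 4 h settling beforehand. Luminescence, 15 sec read, taken 44 h post-infection following a 15 min RT substrate incubation.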
Each line names hits and unclear results; the compound was inactive in the other large screens; ! = not active in a repeat. Unless noted, the call rests on the fitted dose curve; in most records, active means well fitted inhibition curve with a large enough effect; inconclusive means small, poorly fitted or top-dose-only effect, or another doubt; inactive means no such curve, though single readings can be large or run the other way.

Cc1ccc(NC(=O)Cn2c(=O)oc3cc(S(=O)(=O)N4CCC(C)CC4)ccc32)cc1Cl	HCMV antiviral inconclusive (no result: Pf growth 48h, Pf growth 96h, HCV inh)
COCCCNc1nc(-c2ccc(Cl)cc2)nc2ccccc12	Pf growth 96h inconclusive, Lassa entry inh inconclusive, MARV entry inh 11µM, HCV inh 13µM
CNc1ccc(N=Nc2cccc3ncccc23)cc1	Lassa entry inh inconclusive, HCV inh inconclusive (no result: Pf growth 48h, Pf growth 96h)
COCCN(C(=O)c1snc(C(N)=O)c1N)C(C(=O)NC1CCCCC1)c1ccc(OC)c(OC)c1 (stereo not drawn)	none (no result: Lassa entry inh, MARV entry inh)
Cc1ccc(S(=O)(=O)N2CCN(C(=O)CC(C)n3nc(C)c(Cl)c3C)CC2)cc1C (stereo not drawn)	Pf growth 48h inconclusive, Pf growth 96h 11.7µM (no result: Lassa entry inh, MARV entry inh)
Cc1cccc(Cn2c(NCC(C)O)nc3c2c(=O)n(C)c(=O)n3C)c1 (stereo not drawn)	HCMV antiviral inconclusive, HCV inh 4.5µM (no result: Pf growth 96h)
COc1ccc(Nc2cc(C(=O)NCCCN(C)Cc3ccccc3)c3ccccc3n2)cc1OC	HCMV antiviral -100 (no result: Pf growth 48h, Pf growth 96h, MARV entry inh, HCV inh)
Cc1nc2nc[nH]n2c(=O)c1NS(=O)(=O)c1ccc(Br)cc1	none (no result: Pf growth 48h, Pf growth 96h, HCV inh)
CCN(CC)c1ccc(C2NC(=O)c3ccccc3N2)cc1 (stereo not drawn)	Lassa entry inh 6.3µM, MARV entry inh inconclusive (no result: Pf growth 48h, Pf growth 96h)
O=C(c1ccc2nc(N3CCCCC3)sc2c1)N1CCN(Cc2ccc3c(c2)OCO3)CC1	Pf growth 48h 4.15µM, HCMV antiviral inconclusive, HCV inh inconclusive (no result: Lassa entry inh)
O=C1NCCN1C(=O)N1CCC[C@@H]1c1noc2cc3ccccc3cc12	none (no result: Pf growth 48h, Pf growth 96h, Lassa entry inh, MARV entry inh, HCV inh)
O=C(NCCO)c1ccc(Cl)c(Cl)c1	Pf growth 96h 14.7µM
CCc1nc2c(OCc3ccc(Cl)cc3)cccn2c1N(C)C(=O)c1ccccc1F	HCMV antiviral -63 (no result: Pf growth 48h, Pf growth 96h, Lassa entry inh, MARV entry inh, HCV inh)
CCN(CC)c1ccc(C2Nc3cccc4cccc(c34)N2)cc1	Pf growth 48h 10µM, Pf growth 96h inconclusive
CCn1c(=O)n(CC)c2cc(N3CCCC3)c(NC(=O)c3ccccc3C)cc21	Pf growth 48h inconclusive, Pf growth 96h 9.28µM, HCV inh inconclusive (no result: Lassa entry inh, MARV entry inh)
CC(C)(C)CN1CCN(Cc2cccnc2)CC1CCO (stereo not drawn)	Pf growth 96h 10µM
O=c1c2ccccc2c(-c2ccc(Cl)cc2)nn1-c1ccccc1	Pf growth 48h 3.3µM, HCMV antiviral -63, Pf growth 96h inconclusive, HCV inh inconclusive
CCOC(=O)C1=C[C@@H](CC)N(S(=O)(=O)c2ccc(C)cc2)[C@H]1c1cccc(Cl)c1	none (no result: Pf growth 48h, Pf growth 96h, Lassa entry inh, MARV entry inh, HCV inh)
CSc1ccc(-c2nc(CSCC(=O)NCCCN3CCOCC3)c(C)o2)cc1	Pf growth 96h 9.3µM (no result: Pf growth 48h)
COc1ccc(CCn2c(=N)c(S(=O)(=O)c3ccc(Cl)cc3)cc3c(=O)n4ccccc4nc32)cc1	Pf growth 48h 4.7µM, HCMV antiviral inconclusive, Pf growth 96h 2.6µM
NC(=O)CC(NC(=O)Cc1ccc(Br)cc1)c1ccc(NCC2CC2)c([N+](=O)[O-])c1 (stereo not drawn)	none (no result: Lassa entry inh, MARV entry inh)
COCCN(C(=O)COC(=O)CCSc1ccc(F)cc1)c1c(N)n(Cc2ccccc2)c(=O)[nH]c1=O	Pf growth 48h inconclusive
Cc1ccc2nc(C3CCN(C(=O)NCc4ccccc4)CC3)[nH]c2c1	HCMV antiviral -88.2 (no result: Pf growth 96h, HCV inh)
CCCCn1c(C)cc2c(c1=O)[C@H]1O[C@](CCCC)(Cc3c1ccc1ccccc31)O2	none (no result: HCMV antiviral, Lassa entry inh, MARV entry inh, HCV inh)
O=C(NCC(c1cccs1)N1CCOCC1)c1ccccc1NS(=O)(=O)c1cccc([N+](=O)[O-])c1 (stereo not drawn)	Pf growth 48h inconclusive, HCMV antiviral inconclusive, Pf growth 96h inconclusive, Lassa entry inh inconclusive, MARV entry inh inconclusive
CCOC(=O)C[C@H]1c2cc(F)ccc2S(=O)(=O)N1c1cccc(OC)c1	HCV inh inconclusive (no result: Pf growth 48h, Pf growth 96h, Lassa entry inh, MARV entry inh)
COc1ccc(C2Nc3cccc4cccc(c34)N2)cc1Br	Pf growth 48h 10µM, Pf growth 96h inconclusive
COc1cccc2cc(-c3nnc(Nc4c(F)cccc4F)s3)c(=O)oc12	none (no result: Pf growth 48h, Pf growth 96h, MARV entry inh, HCV inh)
Cc1ccc(NC(=S)NC2CCN(Cc3ccccc3)CC2)cc1C	Pf growth 48h inconclusive, HCMV antiviral inconclusive, Pf growth 96h inconclusive, HCV inh 11µM (no result: Lassa entry inh, MARV entry inh)
COc1cc(C(c2nnnn2C(C)(C)C)N2CCN(c3nc4ccccc4s3)CC2)ccc1O (stereo not drawn)	none
CCOC(=O)C1(Cc2ccccc2)CCN(Cc2cn(CC(=O)OC)c3ccccc23)CC1	Pf growth 48h inconclusive, HCMV antiviral inconclusive, Pf growth 96h 5.22µM
Cc1ccc(-c2nc(CS(=O)CC(=O)NCCCN3CC(C)CC(C)C3)c(C)o2)cc1 (stereo not drawn)	Pf growth 96h inconclusive, HCV inh inconclusive (no result: Pf growth 48h, Lassa entry inh)
Nc1cccc(-c2nc3cc(S(=O)(=O)c4ccc5oc(-c6cccc(N)c6)nc5c4)ccc3o2)c1	Pf growth 48h inconclusive, HCMV antiviral -83, Lassa entry inh inconclusive, MARV entry inh inconclusive
O=C(CC(c1ccccc1)c1ccccc1)NCC1CCCO1 (stereo not drawn)	HCMV antiviral -100
Cc1ccsc1CCN1C(=O)N(c2ccccc2)C(=O)C1CC(=O)Nc1ccc(Cl)cc1 (stereo not drawn)	MARV entry inh inconclusive (no result: Pf growth 48h, Pf growth 96h, HCV inh)
COc1ccc(-c2noc(-c3ccc(NCc4ccco4)c([N+](=O)[O-])c3)n2)cc1	MARV entry inh inconclusive (no result: Pf growth 48h, Pf growth 96h, HCV inh)
O=C(NCC1CCCO1)C(=O)N/N=C/c1ccccc1C(=O)O (stereo not drawn)	Pf growth 96h 10µM, MARV entry inh inconclusive
COc1ccc(NS(=O)(=O)c2ccc3oc(SCc4ccc(F)cc4)nc3c2)cc1	HCMV antiviral -61.0, Pf growth 96h inconclusive, Lassa entry inh inconclusive, MARV entry inh inconclusive, HCV inh 11.2µM
Cc1ccc(NC(=O)C2CCC(=O)N2)cc1C (stereo not drawn)	Pf growth 96h inconclusive
O=C(NCCN1CCOCC1)c1cc(Sc2ccccc2Cl)nc2ccccc12	HCMV antiviral -61, Pf growth 96h inconclusive, HCV inh inconclusive
Cc1ccc(C)c(NC(=O)CSc2nc3ccc(N4C(=O)c5ccccc5C4=O)cc3s2)c1	Pf growth 96h 4.1µM
COc1nc(NC2OC(CO)C(O)C(O)C2O)c(N)c(=O)[nH]1 (stereo not drawn)	none (no result: Pf growth 48h, Pf growth 96h)
Cc1ccccc1NC(=S)N1CCCC(c2nc3ccccc3[nH]2)C1 (stereo not drawn)	none
COc1cc(OC)cc(C(=O)NNC(=O)c2ccc(S(=O)(=O)N(C)c3ccccc3OC)cc2)c1	Pf growth 96h 0.083µM (no result: Lassa entry inh, MARV entry inh)
COc1ccc(NC(NC(=O)c2ccc(OC)cc2)C(Cl)(Cl)Cl)cc1 (stereo not drawn)	Pf growth 48h inconclusive, Pf growth 96h 4.1µM, Lassa entry inh inconclusive, MARV entry inh inconclusive, HCV inh inconclusive
Cc1cccc(N2CCN(C(c3cccs3)c3nnnn3C(C)(C)C)CC2)c1C (stereo not drawn)	Pf growth 48h inconclusive, HCMV antiviral inconclusive, Lassa entry inh inconclusive, MARV entry inh 11.6µM! (no result: Pf growth 96h)
COc1ccc(Nc2c(-c3ccc(Cl)cc3)nc3cnccn23)cc1OC	Lassa entry inh inconclusive, MARV entry inh inconclusive (no result: Pf growth 48h, Pf growth 96h, HCV inh)
COc1ccc(CCn2c(C)cc(C(=O)CSc3nnnn3-c3ccccc3)c2C)cc1	HCMV antiviral -70, MARV entry inh inconclusive (no result: Pf growth 48h)
CCOc1cccc(CN(C)CC2CCCN(CCc3ccc(Cl)cc3)C2)c1O (stereo not drawn)	Pf growth 48h 3.7µM, Pf growth 96h 1.5µM, HCV inh 5µM (no result: Lassa entry inh, MARV entry inh)
